Compound activity from PubChem BioAssay.
In the library only some 2.7% were active in any assay of this set; here they are far more common.
MsrA inhibitor: bovine MsrA inhibition | purified bovine MsrA, absorbance read-out | inhibition, % at 15.5 µM | 360,000 compounds, 0.75% hits | AID 651718; in the data active = inhibition above about 4.5%;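 also: 0% = vehicle wells with enzyme and 100% = reference inhibitor wells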
rCAG RNA binder: binds r(CAG) RNA repeats | r(CAG) RNA repeat, TO-PRO-1 dye displacement fluorescence | inhibition, % at 3 µM | 370,000 compounds, 1.3% hits;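 active = inhibition above the plate cutoff, the mean of all test compounds on that plate plus 3 SD, cut at about 35% in these data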;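 also: 0% = DMSO alone and 100% = 100 µM mitoxantrone as full dye displacement; higher means more dye released from RNA so lower well fluorescence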
bovine MsrA act: bovine methionine sulfoxide reductase A activation; purified bovine MsrA, absorbance read-out; activation, % at 10.6 µM; 360,000 compounds, 0.3% hits; AID 602163; in the data active = activation above about 7.5%;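 also: 0% = vehicle and 100% = reference activator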
NadD inh: inhibitors of Staphylococcus aureus NadD; AID 602399; purified NadD enzyme, colorimetric absorbance read-out; inhibition, % at 20 µM; 360,000 compounds, 0.78% hits; in the data active = inhibition above about 26%
NadD inh conf: confirmation of Staphylococcus aureus NadD inhibitors; shares compounds with NadD inh; purified S. aureus NadD, colorimetric enzyme assay; inhibition, % at 20 µM; 2,000 compounds, 13% hits; AID 624309; in the data active = inhibition mostly above about 42%, no sharp cut-off; inactive = mostly below about 42%
Starred values were filed as active, the others as inactive; / = not tested or not shown.

SMILES	MsrA inhibitor	rCAG RNA binder	bovine MsrA act	NadD inh	NadD inh conf
O=C(NCCc1ccc(F)cc1)C(=O)Nc1cc2c3c(c1)CC(=O)N3CCC2	-0.8	5.7	-4.0	-0.6	/
COc1ccc(-c2nn(-c3ccccc3)cc2C(=O)N/N=C/c2ccc([N+](=O)[O-])o2)cc1	0.1	2.5	-3.3	30.7*	7.3
Cc1[nH][nH]c(=O)c1C(c1c(C)[nH][nH]c1=O)c1cn(Cc2cccc3ccccc23)c2ccccc12	-1.2	26.6	0.3	45.8*	66.8*
O=[N+]([O-])c1ccc(O)c(C=Nc2ccc3nc(-c4ccccc4)[nH]c3c2)c1	1.9	11.2	-2.0	8.0	/
O=C(c1ccc2c(=O)n(Cc3ccccc3Cl)c(=S)[nH]c2c1)N1CCOCC1	0.0	0.3	-1.7	5.0	/
O=c1c(-c2nn[nH]n2)coc2ccc(Cl)cc12	-0.3	0.7	-4.1	-5.9	/
CCOC(=O)c1sc(NS(=O)(=O)c2ccc(F)cc2)nc1C	2.1	15.1	-1.1	-2.2	/
Cc1sc(NC(=O)Cc2ccc3c(c2)OCO3)nc1-c1ccc2c(c1)CCN2C(=O)c1ccccc1F	-0.5	4.1	-4.6	36.5*	19.5
Nc1ccc(Cc2ccc(N)c(O)c2)cc1O	-0.5	7.8	-3.9	36.8*	24.8
CC(C)c1nc2sc3c(SCCN(C)C)ncnc3c2c2c1CCC2	1.0	-0.4	-1.6	-9.1	/
COc1ccccc1NS(=O)(=O)c1ccc(N/N=C/C=C/c2ccccc2[N+](=O)[O-])c([N+](=O)[O-])c1	-1.6	5.7	-11.9	25.8	/
S=C(NNc1ccnc2cc(Cl)ccc12)Nc1ccc(Cl)cc1Cl	0.9	21.9	-3.2	29.6*	6.0
Cc1nnc(NC(=O)c2sc3ccccc3c2Cl)s1	2.9	11.1	-2.0	-2.4	/
Cc1ccc(C)c(S(=O)(=O)N2CCC(c3nc4c(nnn4Cc4ccc5c(c4)OCCO5)c(=O)[nH]3)CC2)c1	0.9	11.1	-2.0	45.5*	10.0
CCCN(CCC)S(=O)(=O)c1ccc(C(=O)Nc2nnc(-c3cc(OC)cc(OC)c3)o2)cc1	/	/	0.1	58.2*	5.8
CCOc1ccc2nc(N3C(=O)/C(=C/c4ccccc4)NC3=S)sc2c1	0.3	4.8	3.2	32.9*	7.8
Nc1ccccc1C(=O)NNC(=O)C(=O)/C=C(\O)c1ccccc1	1.1	24.5	-4.2	71.5*	73.5*
O=C(/C=C(\O)c1ccccc1)C(=O)NNC(=O)c1ccccc1[N+](=O)[O-]	-1.2	5.3	0.7	2.3	/
Cc1nn(-c2ccccc2)c(Cl)c1/C=N/NC(=O)c1ccccc1F	1.8	-5.1	-3.9	-9.4	/
CC(C)[C@H](NC(=O)C1CCCC1)C(=O)N1CCC[C@H]1C(=O)NCc1ccccc1	-1.6	-0.3	/	/	/
CCC(C(=O)NC(C)(C)C)n1c(-c2ccc(C)cc2)nc2ccccc21 (centres undefined)	-0.1	0.7	/	/	/
O=C(OCC(=O)N1CCCC1=O)c1ncc(Cl)c(Cl)c1Cl	-0.4	-4.1	-1.1	2.0	/
Cc1ccc(Nc2nnc(SCC(=O)Nc3ncc(S(=O)(=O)c4ccc([N+](=O)[O-])cc4)s3)s2)cc1	0.3	14.8	-4.2	45.4*	7.8
Cc1ccc(S(=O)(=O)c2c(N)n(/N=C/c3ccco3)c3nc4ccccc4nc23)cc1	1.1	19.7	-1.4	25.0	/
COc1ccc(C2Nc3ccccc3C(=O)N2NS(=O)(=O)c2ccc(C)cc2)c(OC)c1 (centres undefined)	1.0	1.1	-2.5	3.4	/
SMILES	MsrA inhibitor	rCAG RNA binder	bovine MsrA act	NadD inh	NadD inh conf
Nc1ccc2cccc(O)c2c1	0.1	15.0	-7.7	41.2*	29.4
N#CC1=C(S)N=C(N)C(c2nc(-c3ccccc3)cs2)C12CCCC2 (centres undefined)	1.1	16.2	-1.5	52.1*	72.6*
Cc1nc2ccc(NC(=O)c3ccc(Cl)c(NC(=O)c4cccs4)c3)cc2s1	0.8	14.4	-12.2	28.1*	14.2
COc1ccc(NC(=O)CSC2=C(C#N)C(c3ccco3)C(C(=O)Nc3nc4ccccc4s3)=C(C)N2)cc1 (centres undefined)	1.6	24.0	-1.8	37.9*	10.6
CCOc1ccc(NC(=S)NNc2ccnc3cc(Cl)ccc23)cc1	-0.1	14.8	-6.0	13.9	/
CC(C)c1ccc2oc(-c3ccc(NC(=O)c4ncn[nH]4)cc3)nc2c1	0.3	10.0	/	38.7*	8.7
C/C(=N\NC(=O)c1c[nH]c2ccccc12)c1ccccn1	0.0	7.0	-2.8	-2.3	/
COc1ccc2cc(-c3cc(C(=O)OCC(=O)Nc4c(C)n(C)n(-c5ccccc5)c4=O)c4ccccc4n3)ccc2c1	-0.6	9.7	-9.1	40.4*	11.8
COc1cc(C(=O)NCc2ccco2)cc(OC)c1OC	0.4	-2.4	-1.4	-1.2	/
Cc1cc(C)cc(SCc2noc(C(=O)NCCC(C)C)c2C(=O)NCCC(C)C)c1	-0.3	0.0	-3.0	0.6	/
Cc1cccc(NC(=O)c2nc[nH]c2C(=O)NCCCCCCNC(=O)c2[nH]cnc2C(=O)Nc2cccc(C)c2)c1	-0.7	0.2	-0.7	36.8*	4.0
Cc1ccccc1OCc1nnc(SCC(=O)Nc2ccc3nc(SCC(=O)Nc4ccccc4)sc3c2)n1C	1.5	11.2	-7.2	32.3*	3.3
CC(=NNc1nc2ccccc2s1)c1ccncn1	3.3	1.9	-10.8	1.6	/
Cc1ccc(-n2c(O)c(/C=C3/C(c4ccccc4)=Nc4ccccc43)c(=O)[nH]c2=O)cc1	0.5	3.1	-6.0	5.8	/
COC1=C(OC)C(=O)C(CCCCCCCCCCO)=C(C)C1=O	0.2	-1.1	-2.5	-0.6	/
C#CCNC(=O)C[C@H]1C[C@@]2(C(=O)OC)C(=C[C@H](C(C)(C)C)O[C@@H]2C)N(Cc2cccc3ccccc23)C1=O	/	3.8	/	/	/
Cc1cc2c(N)cccc2nn1	0.2	-8.6	-11.8	36.6*	-0.3
O=C(C=Cc1ccc2c(c1)OCO2)c1ccccc1	1.6	0.6	-3.9	-4.2	/
CC(NC(=O)c1cc2ccccc2oc1=O)c1ccccc1 (centres undefined)	0.1	-1.6	-6.6	-4.4	/
CCOC(=O)c1c(-c2ccc(C)cc2)csc1NC(=O)C1CC=CCC1C(=O)O (centres undefined)	-1.0	2.3	-10.4	11.4	/
Cc1ccc(Cc2cnc(NC(=O)/C(C#N)=C/c3ccc(-c4ccccc4[N+](=O)[O-])o3)s2)cc1	-1.6	6.6	-3.1	29.1*	-1.0
O=C(NCCO)C(=O)NCC1OCCCN1S(=O)(=O)c1ccc2c(c1)OCCO2 (centres undefined)	-0.9	-2.9	-0.5	0.9	/
CCN(CC)C(=O)COC(=O)c1cc(-c2ccco2)nc2ccccc12	0.9	14.8	1.3	31.2*	21.3
Cn1cc(/C=C(\C#N)C(=O)Nc2ncc(Cc3ccc(Cl)cc3)s2)c2ccccc21	-1.2	2.9	-2.7	30.6*	0.5
Cc1cn(CC(=O)NCCNc2ccc([N+](=O)[O-])cn2)c(=O)[nH]c1=O	1.8	2.6	-4.0	-3.4	/
